From PubChem BioAssay (Tox21)
Where “and” joins values, the source holds several entries; their conditions need not be identical. Equal entries are not always repeated. Results filed as inconclusive are left out. Calls of active or inactive are those of the source. Calls follow the shape of the dose curve; as a rule, active = well fitted curve in the direction sought with a large enough effect in the repeat runs; inconclusive = weak or mixed curves; inactive = no such curve, though single readings can be large; an effect the other way counts as inactive or inconclusive.

Assays:
[1] = Human pregnane X receptor (PXR) small molecule agonists, qHTS cell viability counter screen (AID 1346977); also: nearly all actives have a fitted effect of over 50% in size
Method in brief: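 HepG2 cells stably carrying the PXR-Luc reporter are cultured with 5% charcoal-stripped FBS and treated with compounds for 24hr. CellTiter-Fluor is added at 23hr and fluorescence is read after 1hr.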

[2] = Caspase-3/7 induction in HepG2 cells by small molecules, qHTS assay (AID 1346978); also: nearly all actives have a fitted effect of over 15% in size; also: potency is read from the fitted curve at half-maximal effect
Method in brief: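 Wild-type HepG2 cells, 2,000/well, settled 5 hr at 37 C and 5% CO2, then compound-treated for 17 hr; caspase-3/7 activity read by luminescent Caspase-Glo 3/7 after 30 min at room temperature.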

[3] = Caspase-3/7 induction in CHO-K1 cells by small molecules, qHTS cell viability counter screen (AID 1346979); also: nearly all actives have a fitted effect of over 35% in size; also: potency is read from the fitted curve at half-maximal effect
Method in brief: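 Seeding: 1,500 CHO-K1 cells/well. Rest: 5hr, 37C. Treatment: compounds in DMSO, 16hr. Read: CellTiter-Fluor, 1hr, fluorescence.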

[4] = Caspase-3/7 induction in CHO-K1 cells by small molecules, qHTS assay (AID 1346980); also: nearly all actives have a fitted effect of over 15% in size; also: potency is read from the fitted curve at half-maximal effect
Method in brief: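 Wild-type CHO-K1 cells exposed to compounds for 17hr at 37 C, 5% CO2. Caspase-3/7 activity then measured by Caspase-Glo 3/7 luminescence after 30min at room temperature.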

[5] = Caspase-3/7 induction in HepG2 cells by small molecules, qHTS cell viability counter screen (AID 1346981); also: series mostly up to about 92 µM; nearly all actives have a fitted effect of over 30% in size
Method in brief: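 Cell viability is measured as a cytotoxicity counter screen alongside the Caspase-Glo 3/7 readout in identical wells. Wild-type HepG2 cells are treated with test compounds for 16 hr at 37 C before CellTiter-Fluor addition and a 1-hr incubation.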

[6] = molecular target: Nuclear receptor subfamily 1 group I member 2 (Homo sapiens) (UniProt O75469); test: Human pregnane X receptor (PXR) small molecule agonists, qHTS assay (AID 1346982); also: nearly all actives have a fitted effect of over 35% in size; also: potency is read from the fitted curve at half-maximal effect
Method in brief: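 Cells: HepG2 stably carrying PXR-Luc. Medium held 5% charcoal-stripped FBS. Compounds in DMSO added after 5 hr plating, incubated 24 hr, then luminescence quantified with ONE-Glo.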

[7] = molecular target: Nuclear receptor subfamily 1 group I member 2 (Rattus norvegicus) (UniProt Q9R1A7); test: Rat pregnane X receptor (rPXR) activation by small molecules, qHTS assay (AID 1346983); settings: rPXR luciferase reporter cells, One-Glo luminescence, 24 h; max activation: active compounds read high; also: nearly all actives have a fitted effect of over 20% in size; also: potency is read from the fitted curve at half-maximal effect
Method in brief: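 Cell-based rPXR activation assay: rPXR cells, 2,000 per well, rested 5hr at 37 C, then exposed to compounds in DMSO for 24 hr at 37 C. Luciferase activity read by One-Glo luminescence after 30 min at room temperature.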

[8] = molecular target: Nuclear receptor subfamily 1 group I member 2 (Homo sapiens) (UniProt O75469); test: CYP3A4 induction through human pregnane X receptor (PXR) by small molecules, qHTS assay (AID 1346984); also: nearly all actives have a fitted effect of over 40% in size; also: potency is read from the fitted curve at half-maximal effect
Method in brief: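 Quantitative HTS in DPX-2 cells, i.e. HepG2 transfected with PXR response element and CYP3A4-promoter luciferase. Compounds in DMSO incubated 24hr at 37C; then P450-Glo CYP3A4 substrate, 3uM final, 3hr; One-Glo luminescence.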

[9] = molecular target: Nuclear receptor subfamily 1 group I member 2 (Homo sapiens) (UniProt O75469); test: Human pregnane X receptor (PXR) activation by small molecules, qHTS assay (AID 1346985); also: nearly all actives have a fitted effect of over 40% in size
Method in brief: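 DPX-2 cells (HepG2 co-transfected with a PXR response element and a CYP3A4-promoter luciferase construct) were seeded at 2,000 per well, rested 5 hr at 37C, then exposed to DMSO-dissolved compounds for 24 hr. Activation was read as luciferase luminescence.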

[10] = molecular target: Cytochrome P450 2D6 (Homo sapiens) (UniProt P10635); test: Cytochrome P450 Family 2 Subfamily D Member 6 (CYP2D6) small molecule antagonists: luciferase reporter qHTS assay (AID 1671196); also: nearly all actives have a fitted effect of over 50% in size; also: potency is read from the fitted curve at half-maximal effect
Method in brief: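 Enzyme and proluciferin substrate were first combined with test chemical for 10 min at room temperature. Adding NADPH regeneration solution started a 1 h reaction, stopped with luciferin detection reagent and read by luminescence 20 min later.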
% is scaled to controls: 0 for no effect and ±100 for the full control effect.

Nuclear receptor subfamily 1 group I member 2 (Homo sapiens), sequence (O75469 whole entry, looked up): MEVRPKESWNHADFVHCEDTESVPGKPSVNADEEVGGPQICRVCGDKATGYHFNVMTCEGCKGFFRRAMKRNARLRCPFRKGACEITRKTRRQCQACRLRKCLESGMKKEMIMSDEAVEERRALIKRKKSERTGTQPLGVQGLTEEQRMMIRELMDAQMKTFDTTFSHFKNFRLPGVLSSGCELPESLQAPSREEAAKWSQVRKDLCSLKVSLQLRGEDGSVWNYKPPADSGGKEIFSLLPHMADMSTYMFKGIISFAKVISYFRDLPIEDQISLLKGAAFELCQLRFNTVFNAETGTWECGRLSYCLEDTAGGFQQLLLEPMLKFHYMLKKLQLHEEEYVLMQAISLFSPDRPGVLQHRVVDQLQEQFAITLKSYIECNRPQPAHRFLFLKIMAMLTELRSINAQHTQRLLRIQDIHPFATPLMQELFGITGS
Cytochrome P450 2D6 (Homo sapiens), sequence (P10635 whole entry, looked up): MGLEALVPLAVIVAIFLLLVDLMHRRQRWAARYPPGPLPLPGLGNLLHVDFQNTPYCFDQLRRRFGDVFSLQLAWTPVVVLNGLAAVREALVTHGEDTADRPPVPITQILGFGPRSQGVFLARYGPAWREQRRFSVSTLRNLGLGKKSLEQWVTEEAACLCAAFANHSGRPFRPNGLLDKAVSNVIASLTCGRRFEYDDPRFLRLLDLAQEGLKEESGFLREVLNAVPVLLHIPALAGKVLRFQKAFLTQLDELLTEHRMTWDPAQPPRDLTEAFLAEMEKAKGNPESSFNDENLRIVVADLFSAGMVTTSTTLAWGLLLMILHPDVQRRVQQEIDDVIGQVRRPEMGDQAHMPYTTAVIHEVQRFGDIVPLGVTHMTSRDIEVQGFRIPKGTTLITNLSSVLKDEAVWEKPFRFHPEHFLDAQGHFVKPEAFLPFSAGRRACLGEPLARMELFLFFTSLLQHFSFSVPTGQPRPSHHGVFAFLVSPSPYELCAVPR
Nuclear receptor subfamily 1 group I member 2 (Rattus norvegicus), sequence (Q9R1A7 whole entry, looked up): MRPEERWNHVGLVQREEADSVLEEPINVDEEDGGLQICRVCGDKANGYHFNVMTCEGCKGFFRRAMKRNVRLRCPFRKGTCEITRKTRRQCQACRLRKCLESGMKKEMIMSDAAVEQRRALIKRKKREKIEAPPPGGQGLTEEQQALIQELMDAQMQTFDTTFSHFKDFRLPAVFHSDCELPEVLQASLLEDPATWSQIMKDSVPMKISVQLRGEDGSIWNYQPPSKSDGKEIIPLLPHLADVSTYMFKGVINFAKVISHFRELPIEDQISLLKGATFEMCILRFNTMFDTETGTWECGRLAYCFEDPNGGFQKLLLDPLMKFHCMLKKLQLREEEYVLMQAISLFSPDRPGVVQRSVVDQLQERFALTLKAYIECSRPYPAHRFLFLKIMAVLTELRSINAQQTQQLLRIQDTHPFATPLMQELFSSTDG

OC1(c2ccccc2)CCNCC1
inactive: Potency [1] | Potency [2] | Potency [3] | Potency [4] | Potency [5] | Potency [6]

CCCCN(CCCC)C(C(N)=O)c1ccc(OC)cc1 (stereo not drawn)
inactive: Potency [1] | Potency [2] | Potency [3] | Potency [4] | Potency [5]

C1C[C@@H]2[C@H]3CC[C@H](C3)[C@@H]2C1
inactive: Potency [1] | Potency [2] | Potency [3] | Potency [4] | Potency [5]

Cc1cc2c(OCC(CNC(C)(C)C)OC(=O)c3ccccc3)cccc2[nH]1 (stereo not drawn)
inactive: Potency [1] | Potency [2] | Potency [3] | Potency [4] | Potency [5] | Potency [6] | max activation [7] -3.65% | Potency [8] | Potency [9]
active: Potency [10] 0.692 µM

CCC1NC(=O)c2cc(S(N)(=O)=O)c(Cl)cc2N1 (stereo not drawn)
inactive: Potency [1] | Potency [2] | Potency [3] | Potency [4] | Potency [5]

Clc1cc(Cl)nc(Cl)n1
inactive: Potency [1] | Potency [2] | Potency [3] | Potency [4] | Potency [5] | Potency [6]

CCOC(=O)c1ccc(OCCN2C[C@H](O)[C@@H](O)[C@H](O)[C@H]2CO)cc1
inactive: Potency [1] | Potency [2] | Potency [3] | Potency [4] | Potency [5]

Cc1cc(O)c(C)c(C)c1O
inactive: Potency [1] | Potency [2] | Potency [3] | Potency [4] | Potency [5] | Potency [6]

CO[C@]1(NC(=O)CSC(F)F)C(=O)N2C(C(=O)O)=C(CSc3nnnn3CCO)CO[C@H]21
inactive: Potency [1] | Potency [2] | Potency [3] | Potency [4] | Potency [5]

COc1ncnc(NS(=O)(=O)c2ccc(N)cc2)c1OC
inactive: Potency [1] | Potency [2] | Potency [3] | Potency [4] | Potency [5] | Potency [6] | max activation [7] -3.86% | Potency [8] | Potency [9] | Potency [10]

O[C@@H]1CO[C@H]2[C@@H]1OC[C@@H]2O
inactive: Potency [1] | Potency [2] | Potency [3] | Potency [4] | Potency [5] | Potency [6] | max activation [7] -1.59% | Potency [8] | Potency [9]

c1ccc2sc(SN(C3CCCCC3)C3CCCCC3)nc2c1
inactive: Potency [1] | Potency [2] | Potency [3] | Potency [4] | Potency [5]

C[C@]12CC[C@@H]3c4ccc(O)cc4CC[C@H]3[C@@H]1CC[C@@H]2OC(=O)CCC1CCCC1
active: Potency [2] 61.1 µM | Potency [3] 54.5 µM and 29.8 µM | Potency [4] 43.3 µM | Potency [6] 21.7 µM and 23.7 µM
inactive: Potency [1] | Potency [5] | max activation [7] 4.34% and -0.252% | Potency [8] | Potency [10]

CC(C)=CCC1C(=O)N(c2ccccc2)N(c2ccccc2)C1=O
inactive: Potency [1] | Potency [2] | Potency [3] | Potency [4] | Potency [5]
active: Potency [6] 29.8 µM | Potency [7] 28.2 µM | Potency [8] 5.01 µM

CCC(OCCCOC)OC(C)=O (stereo not drawn)
inactive: Potency [1] | Potency [2] | Potency [3] | Potency [4] | Potency [5] | Potency [6]

CNC(=O)c1cnn(-c2nc(N)c3ncn([C@@H]4O[C@H](CO)[C@@H](O)[C@H]4O)c3n2)c1
inactive: Potency [1] | Potency [2] | Potency [3] | Potency [4] | Potency [5] | Potency [6]

O=C1NC(=O)c2cc([N+](=O)[O-])ccc21
inactive: Potency [1] | Potency [2] | Potency [3] | Potency [4] | Potency [5]
active: Potency [6] 61.6 µM

COC(=O)CS
inactive: Potency [1] | Potency [2] | Potency [3] | Potency [4] | Potency [5] | Potency [6]

CCOC(=O)c1ccc(C#Cc2ccc3c(c2)C(C)(C)CCS3)nc1
active: Potency [6] 33.5 µM | Potency [7] 10 µM
inactive: Potency [1] | Potency [2] | Potency [3] | Potency [4] | Potency [5] | Potency [8] | Potency [9]

C=C1c2cccc(O)c2C(O)=C2C(=O)[C@]3(O)C(O)=C(C(N)=O)C(=O)[C@@H](N(C)C)[C@@H]3[C@@H](O)[C@H]12
inactive: Potency [1] | Potency [2] | Potency [3] | Potency [4] | Potency [5] | Potency [6] | max activation [7] -2.64% | Potency [8] | Potency [9] | Potency [10]

O=C(O)CCC(=O)C(=O)O
inactive: Potency [1] | Potency [2] | Potency [3] | Potency [4] | Potency [5] | Potency [6] | max activation [7] -0.816% | Potency [8] | Potency [9]
active: Potency [10] 71 µM

CCN(CC)CCNC(=O)COc1ccc(OC)cc1
active: Potency [10] 13.8 µM
inactive: Potency [1] | Potency [2] | Potency [3] | Potency [4] | Potency [5] | Potency [6] | max activation [7] 6.52% | Potency [8] | Potency [9]

Cc1ccc2c(Br)cc(Br)c(O)c2n1
active: Potency [3] 21.1 µM | Potency [6] 11.9 µM
inactive: Potency [1] | Potency [2] | Potency [4] | Potency [5] | max activation [7] -3.38% | Potency [8] | Potency [10]

CCCCCCC(C)(C)C(=O)O
active: Potency [6] 48.6 µM
inactive: Potency [1] | Potency [2] | Potency [3] | Potency [4] | Potency [5]

CCCCCCCCN
active: Potency [6] 27 µM
inactive: Potency [1] | Potency [2] | Potency [3] | Potency [4] | Potency [5]

CC(=O)OCC(=O)NCCCOc1cccc(CN2CCCCC2)c1
inactive: Potency [1] | Potency [2] | Potency [3] | Potency [4] | Potency [5] | Potency [6] | max activation [7] -1.53% | Potency [8] | Potency [9]
active: Potency [10] 15.5 µM
